Compounds with a hit are over-represented: about 3.5% of the library has one in this group of screens.
BoNT A protease = BoNT/A light chain protease inhibitors, primary screen, biochemical, flow cytometry, MLPCN library; Botulinum neurotoxin type A light chain protease (Clostridium botulinum A str. ATCC 3502); multiplex microsphere protease substrate cleavage; inhibition, % at 10 µM; 360,000 tested, 0.17% active
Anthrax LF prot = Bacillus anthracis LF protease inhibitors, primary screen, biochemical, multiplex microsphere, MLPCN library. Lethal factor (Bacillus anthracis), P15917. multiplex microsphere protease cleavage assay. inhibition, % at 10 µM. 360,000 tested, 0.12% active. AID 588501, 2011
BoNT F protease = BoNT/F light chain protease inhibitors, primary screen, biochemical, flow cytometry, MLPCN library. Multiplex microsphere protease cleavage assay. inhibition, % at 10 µM. 360,000 tested, 0.22% active; in the data active = inhibition above about 35%, passing the limit was not always enough; inconclusive = no clear call, values can overlap the other calls
Autofluor counter = compound fluorescence in toxin protease inhibitor counterscreen. compound autofluorescence counterscreen, microsphere flow cytometry; stronger effect = higher value. fluorescence intensity (no concentration beside the values). 360,000 tested, 3.1% active; in the data active = fluorescence intensity above about 16000; inconclusive = no clear call, values can overlap the other calls
Each line names hits and unclear results; the compound was inactive in the other large screens. Rule as the data show it, unless noted: active = inhibition above about 30%; inconclusive = no clear call, values can overlap the other calls; inactive = below that.

C=C(C)C(=O)Nc1cccnc1Oc1ccc(F)cc1F	none
Cc1nn(Cc2ccccc2)c(Cl)c1C(=O)NCc1ccc(C)n1C	BoNT A protease inconclusive, Autofluor counter 19508
CSc1ccccc1C(=O)Nc1cccc(C)c1	BoNT A protease inconclusive, Autofluor counter 17403
O=C(NCc1ccco1)c1cc(-c2ccco2)on1	BoNT A protease inconclusive, Autofluor counter 16474
CCOC(=O)CSc1nc(N2CCOCC2)c2c(c1C#N)CC(C)(C)N(C)C2	none
CCCc1nc2oc3c(NCC4CCCO4)ncnc3c2c2c1COC(C)(C)C2 (stereo not drawn)	Autofluor counter 22258
CN=C(Nc1cc(C)nn1-c1ccccc1)c1ccccc1	none
Cc1cc(C(=O)N(C)C2CCCCC2)no1	none
Cc1ccc(/C=C2\SC(=S)N(C3CCS(=O)(=O)C3)C2=O)o1 (stereo not drawn)	BoNT A protease 35
Cc1ccc(-c2noc(CN(C(=O)Cc3ccccc3)C(C)C)n2)cc1	BoNT A protease inconclusive, Autofluor counter 19931
Nc1nnc(-c2ccc(F)cc2)s1	none
CC(=O)CSc1nc(N)c(C#N)c(-c2cccs2)c1C#N	none
O=C(NCCCO)C12CC3CC(CC(C3)C1)C2	none
CCOCCCN1CN(Cc2ccco2)CNC1=S	none
CC(C)NC(=O)c1ccc2c(c1)N(CC(=O)NC1CCCCC1)C(=O)C(C)(C)O2	none
O=C(NCC1CCCN(C(=O)CN2CCCCC2)C1)c1ccccc1Cl (stereo not drawn)	none
CCC(Sc1nc2ccccc2c(=O)n1CC1CCCO1)C(=O)NCc1cccnc1 (stereo not drawn)	BoNT A protease inconclusive, Autofluor counter 20816
CC1CN(C(=O)c2cc3c(=O)n4ccccc4nc3s2)CC(C)O1 (stereo not drawn)	Autofluor counter 16544
O=C(Nc1ccc(F)cc1)Nc1ccc(Cl)cn1	Autofluor counter 18496
O=C(NC1CCCC1)c1cnn2c(C(F)(F)F)cc(-c3ccco3)nc12	Autofluor counter 20185
O=C(c1cc(C2CCCCN2S(=O)(=O)Cc2ccccc2)on1)N1CCOCC1 (stereo not drawn)	none
O=C(/C=C\c1ccc(-c2ccccc2)o1)c1ccccc1	BoNT A protease 66
CCC(=O)Nc1cc(Cl)ccc1C(=O)O	BoNT A protease inconclusive, Autofluor counter 19235
Cc1nc2ccccc2c(=O)n1-c1ccc([N+](=O)[O-])cc1	none
Cc1cccc2cc(C(c3nnnn3C(C)(C)C)N3CCN(C(=O)c4ccco4)CC3)c(=O)[nH]c12 (stereo not drawn)	none
O=C(Nc1ccc(C2CCCCC2)cc1)C1CCCN(c2ncccn2)C1 (stereo not drawn)	BoNT A protease inconclusive, Autofluor counter 22140
Oc1c(C=C2N=c3ccccc3=N2)sc(=S)n1-c1ccc2ccccc2c1	none
O=S(=O)(Nc1cc(Cl)ccn1)c1ccc(Cl)cc1	Autofluor counter 17683
O=C(CN1CCN(Cc2ccccc2Cl)CC1)N/N=C/C=C/c1ccccc1[N+](=O)[O-]	none
Cc1cc(C)n(-c2nc3ccccc3nc2N2CCC(C)CC2)n1	BoNT A protease inconclusive, Autofluor counter 22810
Nc1ncc(Br)cc1Br	none
CCOc1ccc(Nc2nc3c(c(=O)[nH]2)CCC3)cc1	Autofluor counter 16524
CCN(c1cccc(C)c1)S(=O)(=O)c1ccc2c(c1)oc(=O)n2C	none
Cc1ccc(S(=O)(=O)NC(=O)COc2cc(C)ccc2C(C)C)cc1	none
CCC(C)C(=O)Nc1ccc(OC)cc1[N+](=O)[O-] (stereo not drawn)	none
COC(=O)c1sc(=S)n(-c2cccc(Cl)c2)c1N	Autofluor counter 26583
CC1CCCCC12NC(=O)N(CC(=O)OCC(=O)c1ccc(OC(F)F)cc1OC(F)F)C2=O (stereo not drawn)	none
CC(OC(=O)C1CC=CCC1C(N)=O)C(Cl)=C(Cl)Cl (stereo not drawn)	Autofluor counter 22015
COc1ccc(CNC(=O)CN(Cc2ccccc2)S(=O)(=O)c2ccc(Cl)cc2)cc1	Autofluor counter 22889
